Screening results (PubChem)
Only some compounds are listed: those with a hit (about 5.9% of all), similar ones and a draw of the others.
GALK inh: galactokinase (human) inhibition; Purified GALK, Kinase-Glo residual ATP luminescence; Potency, µM (titrated, usually from 57.5 µM), for inactives: at the highest dose activity change, negative = inhibition, hits mostly inhibitors; actives 0.007% (n = 270,000); further: potency means the concentration at half of the fitted maximal effect
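Kinase-Glo Plus luminescence measured ATP left after a 1 h room-temperature reaction. The reaction used 5 nM GALK, 100 uM galactose and 35 uM ATP at pH 8.0 (20 mM HEPES, 5 mM MgCl2, 60 mM NaCl, 1 mM DTT, 0.01% BSA).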
TrxR1 substrate: substrates of rat thioredoxin reductase 1; O89049; purified TrxR1 substrate turnover, NADPH consumption readout; Potency, µM (series often up to 114 µM), for inactives: at the top dose activity change, negative = substrate turnover; actives 0.01% (n = 390,000); AID 588456; further: potency means the concentration at half of the fitted maximal effect; nearly all actives have a fitted effect of over 50% in size
Target sequence (O89049 whole entry, looked up): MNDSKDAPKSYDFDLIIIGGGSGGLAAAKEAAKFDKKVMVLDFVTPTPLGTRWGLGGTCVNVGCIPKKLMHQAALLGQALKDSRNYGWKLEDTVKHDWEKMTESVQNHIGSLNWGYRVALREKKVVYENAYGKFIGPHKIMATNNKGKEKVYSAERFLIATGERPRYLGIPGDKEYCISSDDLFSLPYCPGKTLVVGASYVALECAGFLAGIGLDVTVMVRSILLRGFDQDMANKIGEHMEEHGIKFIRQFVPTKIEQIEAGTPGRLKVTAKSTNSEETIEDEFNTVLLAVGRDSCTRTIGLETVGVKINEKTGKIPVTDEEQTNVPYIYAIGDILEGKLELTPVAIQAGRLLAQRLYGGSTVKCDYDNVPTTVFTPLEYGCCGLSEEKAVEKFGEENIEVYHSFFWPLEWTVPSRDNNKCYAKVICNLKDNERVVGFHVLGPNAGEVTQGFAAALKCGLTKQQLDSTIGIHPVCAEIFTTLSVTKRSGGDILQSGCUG
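Rat TrxR1, dispensed at 90 nM, was prereduced with 400 uM NADPH (final) for 5 min at ~22 deg C, then incubated with compound 15 min before 400 uM selenite. A first-read NADPH fluorescence drop versus no-compound background flagged substrates.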
Coupling enz: counter-screen for Giardia aldolase inhibitors: coupling enzyme system; coupling enzyme system counterscreen, AmpLite Red fluorescence; activity change, negative = inhibition, % at 58.2 µM, hits read low; actives 0.67% (n = 290,000); in the data active means activity change below about -30%
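First, compound is pin-transferred into glyceraldehyde-3-phosphate coupling-enzyme reagent at 57.5 uM final and held 10 min at RT. Next, substrate, coupling system and AmpLite Red are added. After 20 min RT, fluorescence (525/598 nm) is read.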
Gal4-VP16 FLuc: counter-screen for ROR gamma inhibitors: Gal4-VP16 reporter. Drosophila S2 Gal4-VP16 UAS-luciferase, luminescence, 20 h. Potency, µM (top dose mostly 53.6 µM), for inactives: at the highest dose activity, negative = inhibition, most hits filed as inhibitors. actives 3.5% (n = 310,000);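 further: Gal4-VP16 expression switched on by copper sulfate through the metallothionein promoter; potency means the concentration at half of the fitted maximal effect; nearly all actives have a fitted effect of over 50% in size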
rTrxR1 inhibitor: rat TrxR1 inhibition. recombinant rTrxR1, NADPH fluorescence consumption, selenite substrate. actives 1% (n = 390,000). O89049. Potency, µM (highest dose often 114 µM), without a hit: at the highest dose activity change, negative = inhibition, actives largely listed as inhibitors; further: potency means the concentration at half of the fitted maximal effect; nearly all actives have a fitted effect of over 65% in size
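Rat TrxR1 (90 nM in the dispensed reagent) was pre-reduced with 400 uM NADPH for 5 min at room temperature, then incubated with compound for 15 min. After 400 uM selenite was added, NADPH fluorescence (Ex 340/Em 450 nm) was followed for 8 min.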
RORg inh: ROR gamma (mouse) transcription inhibition. Drosophila S2 Gal4-RORgamma UAS-luciferase reporter, 20 h. P51450. Potency, µM (doses to about 53.6 µM), inactives show at the top dose activity change, negative = inhibition, usual class: inhibitors. actives 5.4% (n = 310,000); further: potency means the concentration at half of the fitted maximal effect; nearly all actives have a fitted effect of over 60% in size
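Luminescence from a UAS-regulated Photinus luciferase reporter in stably transfected Drosophila Schneider cells is measured; decreased signal marks ROR gamma inhibition. Fusion expression is induced by 700 uM copper sulfate for 20 hr.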
* marks the source's active call; other numbers are inactive results; u = inconclusive; x = not tested or not shown; [ ] = another dose, or the depositor's remark. Unless noted, the call rests on the fitted dose curve; in most records, active means well fitted curve in the direction sought with a large enough effect; inconclusive means small, poorly fitted or top-dose-only effect, or another doubt; inactive means no such curve, though single readings can be large; an effect the other way counts as inactive or inconclusive. On the % scale 0 is the no-effect control and ±100 the full control effect.

SMILES	GALK inh	TrxR1 substrate	Coupling enz	Gal4-VP16 FLuc	rTrxR1 inhibitor	RORg inh
Cc1ccc(OCC(=O)Nn2c(C)nc3ccccc3c2=O)c(C(C)C)c1	-1%	9%	10	22µM*	24%	-19%
Cc1ccc2[nH]c3c(N4CCN(Cc5ccc6c(c5)OCO6)CC4)ncnc3c2c1	2%	x	1	10µM*	x	u
CCOCCCNC(=O)C(NC(=O)Cc1cccs1)c1ccc(OC)cc1 (stereo not drawn)	1%	5%[57.1 µM]	1	3%	17%[57.1 µM]	11%
Cc1nc(C(=O)NCCC(C)C)sc1C1(C)CC(c2cccc([N+](=O)[O-])c2)=NO1 (stereo not drawn)	-3%	-4%	1	-8%	10%	5%
COc1cc(OC)cc(C(=O)NNC(=O)Cc2ccc(OC)c(S(=O)(=O)N3CCOCC3)c2)c1	1%	-9%	-1	-8%	-4%	26%
Cc1ccc(-c2cn3cccc(C)c3n2)cc1	5%	39%	-2	-44%	19%[57.1 µM]	11µM*
Cc1cc(Nc2ccc(O)cc2)ccc1N	x	-15%	x	-3%	u	-28%
Cc1c(C=O)c(Cl)n(C)c(=O)c1C#N	0%	1%[57.1 µM]	-46*	0%	-52%	-20%
COc1ccc(NC(=O)/C=C/c2cc(Br)ccc2OC)cc1	2%	2%	-2	-3%	21%	u
O=C(Nc1ncc(Cc2cccc(C(F)(F)F)c2)s1)c1ccc(-c2cccc([N+](=O)[O-])c2)o1	2%	-12%	1	4.5µM*	-13%	7.1µM*
COC(=O)c1ccc(CSc2n[nH]c(-c3ccccc3)n2)o1	3%	2%	0	-2%	17%	25%
COc1ccc(C(=O)CC(=O)C(=O)Nc2ccccc2)cc1	4%	-4%	0	u	-24%	u
O=C(NC(=S)NCc1cccnc1)c1cc2ccccc2o1	0%	-1%[57.1 µM]	1	-21%	-6%[57.1 µM]	13µM*
S=C(NCc1ccc(Cl)cc1Cl)NC1CCCCC1	0%	3%[57.1 µM]	1	16µM*	24%[57.1 µM]	5.6µM*
Cc1cccc(NS(=O)(=O)c2ccc3oc(=O)ccc3c2)c1C	4%	0%	0	-7%	20%	u
Cc1ccc(NC(=O)CSc2nc3[nH]c(=O)cc(O)c3s2)c(Br)c1	x	-3%	x	x	5%	x
S=C(NCc1ccco1)Nc1ccc(Cl)cn1	2%	-9%	3	2.8µM*	u	2.5µM*
CN(CC(=O)Nc1cccc(S(=O)(=O)N(C)C)c1)Cc1ccccc1	1%	2%	0	-4%	7%	28%
Cc1[nH]c2ccccc2c1/C=N/Nc1nc(Nc2ccc(F)cc2)nc(N2CCOCC2)n1	1%	-8%[57.1 µM]	-1	5.6µM*	12%[57.1 µM]	2.5µM*
Cc1ccc2[nH]c(=O)c(CN(Cc3ccc4c(c3)OCO4)Cc3nnnn3Cc3ccco3)cc2c1	0%	-4%[57.1 µM]	0	-13%	6%[57.1 µM]	47%
COc1ccc(C(=O)O/N=C(\N)c2ccccc2)c(OC)c1	6%	1%	-5	8.9µM*	18%	4.5µM*
CCCn1c(=O)c(C(=O)NCc2cccnc2)c(O)c2ccccc21	-3%	8%	-1	-1%	16%	-23%
Cc1ccccc1-c1nc(-c2cccnc2)no1	6%	-2%	-1	28%	-6%	-2%
CC(C)CC(NC(=O)c1ccc(Cl)cc1)C(=O)OCC(=O)c1ccc2c(c1)NC(=O)CO2 (stereo not drawn)	-2%	0%	-11	7.1µM*	-5%	11µM*
COc1ccc(-n2c(COc3ccccc3)n[nH]c2=S)cc1	2%	5%	1	-11%	-6%	7.1µM*
O=C(NCC1CCCO1)c1cn(Cc2ccccc2Cl)nc1-c1ccccc1 (stereo not drawn)	x	1%	x	x	19%	x
Cc1ccc(NC(=O)CN(C)S(=O)(=O)c2cccs2)cc1F	0%	6%[57.1 µM]	-1	-20%	-8%[57.1 µM]	u
COc1ccc(C(=O)NNC(=O)C(=O)/C=C(\O)c2ccc(C)cc2)cc1	x	-2%	6	u	-5%	13µM*
